A word on the AC50: it is the concentration giving half of the maximal activity seen.

For 34 molecules, outcome and AC50 results are on record in PubChem BioAssay (EPA / NIEHS).

“And” between values parts separate entries of the source, which are not always exact repeats. Identical values can stand only once. Results filed as inconclusive are left out. More than one record can exist for a structure, and the calls need not agree. The source made the active and inactive calls. Rule for the calls: active = hit-call score of the fitted dose curve at least 0.9, where 1 is the maximum; inconclusive = response in the unintended direction; inactive = score below 0.9.

Read-out in the assay: xenobiotic metabolism (CYP1A2), CYP1A2 (gene 1544)
Nature of the assay: CLD_CYP1A2_6hr: CellzDirect (CLD) Gene Expression Assay for xenobiotic metabolism (CYP1A2) at 6 hours (AID 2283663).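 For AC50: potency is for induction meaning a rise in mRNA above DMSO.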 The protocol: CLD_6hr is a cell-based, multiplexed-readout assay that uses hepatocyte, a human liver primary cell, with measurements taken at 6 hours after chemical dosing in a 96-well plate.CLD_CYP1A2_6hr is one of 16 assay component(s) measured or calculated from the CLD_6hr assay. It is designed to make measurements of mRNA induction, a form of inducible reporter, as detected with chemiluminescence signals by Quantitative Nuclease Protection Assay (qNPA) technology.Data from the assay component CLD_CYP1A2_6hr was analyzed at the endpoint, CLD_CYP1A2_6hr, in the positive analysis fitting direction relative to DMSO as the negative control and baseline of activity. Using a type of inducible reporter, gain-of-signal activity can be used to understand changes in the reporter gene as they relate to the gene CYP1A2. Furthermore, this assay endpoint can be referred to as a primary readout. To generalize the intended target to other relatable targets, this assay endpoint is annotated to the cyp intended target family, where subfamily is xenobiotic metabolism.
Human hepatocyte cultures were treated daily for two consecutive days with fresh dosing solutions containing appropriate concentrations of the 320 ToxCast chemicals (chemical identities were blinded to CellzDirect and other ToxCast collaborators), vehicle control (0.2% DMSO), and positive control inducers as summarized in Table 1. Due to the large number of treatment groups and chemicals examined, the ToxCast chemicals were divided into two groups (spanning two independent cultures of hepatocytes from separate donor preparations (Hu778: ToxCast plates 1 and 2; Hu776: ToxCast plates 3 and 4). Each preparation of human hepatocyte cultures was treated with respective vehicle control, medium only control, set of six positive controls/reference chemicals for the five hepatic receptor pathways, and a subset of eight of the ToxCast chemicals (indoxacarb, pyrithiobac-sodium, norflurazon, cyhalofop-butyl, methomyl, thiram, acetochlor, and propiconazole). These replicate data, coupled with internal replicates designed within the blinded ToxCast chemical library, provided additional data to evaluate interindividual differences between hepatocyte preparations and their potential impact on chemical profiles.Cell morphology and integrity were evaluated using phase-contrast microscopy as an indicator of hepatocyte cell health (Tyson & Green, 1987). Cultures for each treatment group (i.e., media, vehicle [0.2% DMSO], positive control inducers [multiple concentrations], and the ToxCast chemicals [multiple concentrations]) were observed and cell morphology was assessed relative to vehicle control cultures at each harvest time point (0, 6, 24, or 48 h). […] Images were evaluated at the conclusion of the study to assess changes in cell integrity and account for the effects of chemical exposure on uncharacteristic changes in concentration-dependent gene expression profiles. The results from these determinations of apparent cytotoxicity were annotated (yes/no) alongside the corresponding qNPA data for reference.At the conclusion of each treatment period, hepatocyte cultures (96-well) were washed with 1 volume of HBSS, lysed by addition of 25 ul ArrayPlate lysis buffer (HTG, Tucson, AZ), and 70 ul/well of Denaturation Oil, denatured by incubation at 95C for 10 min, and frozen at approximately -70C until analysis by nuclease protection assay (qNPA) (Roberts et al., 2007). For qNPA analysis, cell lysates were thawed at 50C for approximately 30 min, qNPA probes were added, and samples were incubated at 95C for 10 min to begin the detection process by denaturing the target RNA, dissociating the duplexes and secondary structure hybridization. At the conclusion of the hybridization period, S1 nuclease reagent was added to each sample to digest all nonprotected nucleotides at 50C for 60-90 min. […]
Regarding `CCNc1nc(Cl)nc(NCC)n1`, the molecule was called inactive. The same measure, in the same setting: under `COP(N)(=O)SC` (stereo not given) stands “inactive”.

For `CCCC1COC(Cn2cncn2)(c2ccc(Cl)cc2Cl)O1` (stereo not given), the AC50 was 3.01 µM (active). `COC(=O)C(C)Oc1ccc(Oc2ccc(Cl)cc2Cl)cc1` (stereo not given): the molecule was classed as inactive; the AC50 was 3.97 µM (active) and 4.91 µM (active). In the case of `COc1nc(C)nc(NC(=O)NS(=O)(=O)c2ccccc2Cl)n1`, the AC50 is 0.00149 µM (active) and the call was inactive. As for `CCCCNC(=O)n1c(NC(=O)OC)nc2ccccc21`, the result was inactive. In the case of `C#CCOS(=O)OC1CCCCC1Oc1ccc(C(C)(C)C)cc1` (stereo not given), the AC50 is 1.9 µM (active). Still for that read-out and setting: under `N#CC(CCc1ccc(Cl)cc1)(Cn1cncn1)c1ccccc1` (stereo not given) stands 1.89 µM (active); under `COP(=S)(OC)Oc1nc(Cl)c(Cl)cc1Cl`, 6.12 µM (active). Turning to `CC1COC(Cn2cncn2)(c2ccc(Oc3ccc(Cl)cc3)cc2Cl)O1` (stereo not given), the call was inactive. On to `C=CCC1=C(C)[C@@H](OC(=O)[C@@H]2[C@@H](C=C(C)C)C2(C)C)CC1=O`, for which the outcome was inactive.

Regarding `N#Cc1nn(-c2c(Cl)cc(C(F)(F)F)cc2Cl)c(N)c1S(=O)C(F)(F)F` (stereo not given), the molecule was called inactive. In the case of `Cc1ccc(-c2c(Cl)nc(C#N)n2S(=O)(=O)N(C)C)cc1`, the molecule was called inactive. Turning to `CON(C)C(=O)Nc1ccc(Cl)c(Cl)c1`, the AC50 was 0.752 µM (active). As for `CCCCOC(=O)c1ccccc1C(=O)OCCCC`, the molecule was classed as inactive and the AC50 is 3.87 µM (active). In the case of `CCOP(=S)(OCC)SCn1c(=O)oc2cc(Cl)ccc21`, the molecule was called inactive. Consider `CC(C)Oc1cc(-n2nc(C(C)(C)C)oc2=O)c(Cl)cc1Cl`, for which the AC50 was 2.19 µM (active). In the case of `O=C(O)COc1nc(Cl)c(Cl)cc1Cl`, the molecule was called inactive. Same read-out and setting: as for `Cc1c(F)c(F)c(COC(=O)C2C(/C=C(\Cl)C(F)(F)F)C2(C)C)c(F)c1F` (stereo not given), the entry is “inactive”; as for `COc1nc(NC(C)C)nc(NC(C)C)n1`, “inactive”.

As for `COc1ccc(C(c2ccc(OC)cc2)C(Cl)(Cl)Cl)cc1`, the AC50 is 17.3 µM (active). Take `CCCCC(CC)COC(=O)c1ccccc1C(=O)OCC(CC)CCCC` (stereo not given): the molecule was called inactive.

Turning to `CCNc1nc(Cl)nc(NC(C)C)n1`, the AC50 is 1.62 µM (active). On to `C=CC1(C)OC(=O)N(c2cc(Cl)cc(Cl)c2)C1=O` (stereo not given), for which the AC50 is 0.828 µM (active).

On to `O=C(Nc1ccccc1)Nc1ccnc(Cl)c1`, for which the AC50 was 8.16 µM (active). The same measure, in the same setting: as for `CCOC(=O)CC(SP(=S)(OC)OC)C(=O)OCC` (stereo not given), the figure is 3.97 µM (active); as for `CC1=C(C(=O)Nc2ccccc2)SCCO1`, 7.64 µM (active). As for `O=C(O)c1nc(Cl)ccc1Cl`, the AC50 was 6.11 µM (active) and the result was inactive. The like results for `COc1nc(C)nc(NC(=O)NS(=O)(=O)c2ccccc2CCC(F)(F)F)n1` were, in that order, 2.44 µM (active) and “inactive”.

Take `COc1cnc(OC)n2nc(NS(=O)(=O)c3c(OCC(F)F)cccc3C(F)(F)F)nc12`: the AC50 is 0.255 µM (active). `CCOC(=O)C(Cl)Cc1cc(-n2nc(C)n(C(F)F)c2=O)c(F)cc1Cl` (stereo not given): the call was inactive. Regarding `CCc1nn(C)c(C(=O)NCc2ccc(C(C)(C)C)cc2)c1Cl`, the AC50 is 20 µM (active).

For the molecule `CCCCNC(=O)OCC#CI`, the AC50 was 0.591 µM (active) and the result was inactive. In the case of `CCCN(CCC)c1c([N+](=O)[O-])cc(S(N)(=O)=O)cc1[N+](=O)[O-]`, the outcome was inactive.
